A selection: hits, their analogues and other compounds. The true share with any hit is near 9.9%.
SW480 rerep: DNA re-replication induction in SW480 cells; SW480 DNA re-replication, Hoechst DNA content imaging, 48 h; Potency, µM (top dose mostly 46.1 µM), without a hit: at the highest dose re-replication activation, actives largely listed as activators; hit rate 1.8% among 340,000; note: potency is the fitted concentration of half-maximal effect; % of control where 0% means no effect; nearly all actives have a fitted effect of over 55% in size
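First, 250 cells per well were seeded. Next, compound or vehicle (23 nL) was pinned in, plates sat 48 hr at 37 C. Finally Hoechst was added for 40 min before fluorescence scanning.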
IL-1B inflam inh: inhibitors of inflammasome signaling (IL-1 beta secretion) | THP-1 LPS/ATP IL-1B secretion, AlphaLISA, 16 h; active compounds read low | activity change, % at 57.5 µM | hit rate 4.7% among 360,000; in the data active = activity change below about -50%; inconclusive = mostly about -30% to -49%; note: % is set by controls: 0 for no effect and ±100 for the full control effect
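THP-1 cells pretreated 1 hr with compounds (up to 57.5 uM final), then stimulated with LPS (250 ng/mL final) plus ATP (1.25 mM final); secreted IL-1B measured by AlphaLISA after 16 hr, decreased signal indicating inhibition.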
MCF10A rerep: induces DNA re-replication in MCF 10a normal breast cells. MCF 10A DNA re-replication, Hoechst nuclear intensity, 48 h. Potency, µM (titrated, usually from 46.1 µM), for inactives: top-dose activity, positive = re-replication, usual class: activators. hit rate 2.9% among 350,000. AID 624296; note: potency is the fitted concentration of half-maximal effect; % of control where 0% means no effect; nearly all actives have a fitted effect of over 50% in size
KB-V1 cytotox: kills drug-selected multidrug resistant KB-V1 cells; KB-V1 MDR cells viability, CellTiter-Glo, 72 h; hit rate 3.4% among 400,000; Potency, µM (titrated, usually from 46.1 µM), actives largely listed as cytotoxic; note: potency is the fitted concentration of half-maximal effect; % is set by controls: 0 for no effect and ±100 for the full control effect; nearly all actives have a fitted effect of over 60% in size
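Compound-treated KB-V1 multidrug-resistant cells, 72 h, 37 degrees C; viability by CellTiter-Glo. Fitted qHTS curves give the values.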
KB-3-1 cytotox: KB-3-1 parental cell cytotoxicity; KB-3-1 viability, CellTiter-Glo ATP luminescence, 72 h; Potency, µM (highest dose often 46.1 µM), actives largely listed as cytotoxic; hit rate 1.4% among 400,000; AID 1347075; note: potency is the fitted concentration of half-maximal effect; % is set by controls: 0 for no effect and ±100 for the full control effect; nearly all actives have a fitted effect of over 60% in size
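Here the drug-naive KB-3-1 line serves as comparator for MDR sub-line selectivity; cells received compound titrations, 72 h at 37 °C, then CellTiter-Glo readout.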
The depositor's hits bear a star; i = inactive; u = inconclusive; x = not tested or not shown; ! = repeats disagree. Unless noted, calls come from the whole dose curve; as a rule, active = well fitted curve in the direction sought with a large enough effect; inconclusive = small, poorly fitted or top-dose-only effect, or another doubt; inactive = no such curve, though single readings can be large; an effect the other way counts as inactive or inconclusive.

SMILES | SW480 rerep | IL-1B inflam inh | MCF10A rerep | KB-V1 cytotox | KB-3-1 cytotox
Cc1cccc(OCc2n(CC(=O)OC3CC(C)CCC3C(C)C)c3ccccc3[n+]2C)c1 (centres undefined) | u | -98* | u | u | u
CCC(Oc1ccccc1C)C(=O)N1CCCN(C)CC1 (centres undefined) | -3% | -18 | 0% | i | i
CC(C)(C)OC(=O)C[C@@H]1C/C=C\C[C@@H](CC(=O)N[C@@H](CO)Cc2ccccc2)C(=O)NCCOC1=O | 1% | -18 | 2% | i | i
Cc1cccc(-c2cc3nc4c(c(NCc5ccco5)n3n2)CCCC4)c1 | u | -98* | 16µM* | u | i
COc1ccccc1C(=O)NCCC(=O)NCC(c1ccccc1)N(C)C (centres undefined) | -2% | 1 | 7% | i | i
OCCNc1nc(-c2cccnc2)nc2ccccc12 | -5% | -21 | u | i | i
CCN1CCN(c2ccc(S(=O)(=O)N3CCCCC3)cc2NC(=O)c2cc3ccccc3o2)CC1 | 4% | -7 | 10% | i | i
CCc1nc2ccc(C(=O)Nc3cccc(OC)c3)cn2c1N(CC)CCN(C)C | x | -17 | x | i | i
COc1ccc(OC)c(C2CC(c3c(-c4ccccc4)c4cc(Cl)ccc4[nH]c3=O)=NN2S(C)(=O)=O)c1 (centres undefined) | u | -2 | 7.3µM* | i | i
O=C(COc1ccc(C(=O)c2ccc(F)cc2)cc1)NCc1ccc(F)cc1 | 15µM* | 6 | 1.5µM* | 9.2µM* | 4.1µM*
CN(C)c1ccc(CCc2ccnc3ccccc23)cc1 | x | x | x | i | i
CC(C)c1ccc(NC(=O)CN2C(=O)NC(Cc3c[nH]c4ccccc34)C2=O)cc1 (centres undefined) | 1% | -59* | u | i | i
COc1ccc(-c2nc(CSCC(=O)NC3CCCc4ccccc43)c(C)o2)cc1 (centres undefined) | 15% | u | 16µM* | u | i
C[C@@H](NC(=O)c1[nH]cnc1C(=O)Nc1ccc(Cl)cc1)c1ccccc1 | -2% | -9 | 25% | u | u
O=C(NCc1nc(-c2ccc(C(F)(F)F)cc2)no1)Nc1ccc(F)cc1F | -8% | -3 | 9% | i | i
C/C(=N\Nc1ccc(Cl)c(Cl)c1)c1ccc(-n2ccnc2)cc1 | u | -65* | u | i | i
COc1cc(N=Nc2ccc(Br)cc2)cc(C=O)c1O | x | -20 | x | 15µM* | u
COc1ccc2[nH]c(=O)c(CN(CC3CCCO3)C(=O)Nc3ccccc3OC)cc2c1 (centres undefined) | u | -62* | u | u | u
Cc1ccc(NC(=O)c2sc3nc(-c4ccncc4)ccc3c2N)cc1 | x | x | x | i | i
Cc1cc(=O)n(Cc2cccc(F)c2)c2c1c(C)nn2-c1cccc(F)c1 | x | x | x | i | i
CC(=O)c1ccc2noc(-c3ccc(Cl)cc3)c2c1 | 16µM* | -9 | u | i | i
O=C1c2cccc3cccc(c23)C(=O)N1CC1CCN(S(=O)(=O)c2ccc(F)cc2)CC1 | 14% | -7 | 22% | 9.2µM* | i
CC1CCCCN1C(=O)Cn1c(=O)n(-c2ccc(Cl)cc2)c(=O)c2c3c(sc21)CCC3 (centres undefined) | x | x | x | i | i
Cc1ccc(CN(C)C(=O)CSc2nnc3n2CCCCC3)c(C)c1 | -2% | 0 | 11% | 15µM* | i
O=c1cc(-c2ccccc2)oc2ccc(Cl)cc12 | 0% | 28 | -1% | 21µM* | i
SMILES | SW480 rerep | IL-1B inflam inh | MCF10A rerep | KB-V1 cytotox | KB-3-1 cytotox
CCOCCCNC(=O)c1ccc2c(c1)ncn2C1CCCC1 | -4% | 9 | 0% | i | i
CC(=O)Nc1ccc(C(=O)Nc2cccc(S(=O)(=O)N(C)c3ccccc3)c2)cc1 | -23% | 8 | 5% | i | i
N#Cc1c(N)nc(Sc2ccc(Cl)cc2)c(C#N)c1-c1ccccc1Cl | u | -96* | u | 23µM* | 4.6µM*
Cc1ccc2c(c1)C(=O)C(=O)N2CCCOc1ccccc1C | 30% | u | u | i | u
O=C(NCCSCc1ccc(Cl)cc1)C1CCN(S(=O)(=O)Cc2ccccc2)CC1 | x | x | x | i | i
Cc1nccn1-c1cc(C(C)(C)C)nc2c(-c3ccccc3)cnn12 | u | 0 | u | i | i
N#CCc1c(C#N)c(N)nc(N2CCN(S(=O)(=O)c3ccccc3F)CC2)c1C#N | -2% | 10 | -2% | i | i
Cc1cc(NC(=O)CN2CCOCC2)n(-c2ccccc2)n1 | 3% | -2 | 5% | i | i
CC(C)[C@H](NC(=O)C1(c2ccccc2)CCN(C(=O)OC(C)(C)C)CC1)C(=O)O | 0% | 9 | 1% | i | i
CC1(c2ccccc2)NC(=O)N(CC(=O)Nc2cccc(/C=C/c3ccccn3)c2)C1=O (centres undefined) | u | -53* | 5% | i | i
O=C(/C=C/c1ccc(Cl)c(Cl)c1)Nc1cccnc1 | -2% | -2 | 9% | i | i
COC(=O)/C=C1\SC(=Nc2ccc(OC)cc2)NC1=O | -10% | -30 | 3.7µM* | i | i
CCOC(=O)C1=C(c2ccccc2)NC(N)=NC1c1ccc(OCc2ccc(C(=O)OC)cc2)cc1 (centres undefined) | u | -67* | 18µM* | u | u
Cc1ccc(/C=N/NC(=O)c2ccc(N(C)S(=O)(=O)c3ccccc3)cc2)cc1 | u | -53* | 20% | i | i
Cc1ccc(O)c(NC(=O)c2cc([N+](=O)[O-])ccc2Cl)c1 | 8% | -97* | u | i | i
CCC(=O)N(c1nnc(SCC(=O)c2ccc[nH]2)s1)C1CC1 | -1% | 12 | -2% | 12µM* | i
O=C1C(Cc2ccccc2)Nc2ncnc(N3CCN(c4ccccc4)CC3)c2N1Cc1ccc(Cl)cc1 (centres undefined) | 11% | -56* | -14% | i | i
CCOc1ccc(CCN2C(=O)C(=O)N([C@@H](Cc3ccccc3)CN3CCC[C@H]3CN3C(=O)C(=O)NC[C@@H]3Cc3ccccc3)C[C@@H]2CC(C)C)cc1 | x | -79* | x | i | u
Cc1cc(/C=C2\C(=N)N3N=C(c4ccco4)SC3=NC2=O)c(C)n1Cc1ccccc1 | -1% | x | 21µM* | i | u
CCC1=C[C@@H]2CN(C1)Cc1c([nH]c3ccccc13)[C@@](C(=O)OC)(c1cc3c(cc1OC)N(C)[C@@H]1[C@@](O)(C(=O)OC)[C@H](OC(C)=O)[C@]4(CC)C=CCN5CC[C@]31[C@@H]54)C2 | 1.2µM* | x | 67% | x | x
CN(C)CCC(=O)c1ccc(F)cc1 | u | -12 | u | i | i
